# Laboratory results reported in the supplement of paper PMC10849652.
# About 8,800 targets were measured; listed, in parts, are those with a hit and a random draw of the rest. About 0.5% of all pairs of compound and target were hits. Unmarked numbers belong to inactive results.
# Tests used:
# Assay in all cases: log2 fold change, soluble protein after heating vs DMSO (PISA); higher = thermal stabilisation; K562 lysate, 10 uM; active = over 0.2 and 3.5 SD of the protein, either way, in both replicates (recomputed)
# nilotinib = compound: Cc1cn(-c2cc(NC(=O)c3ccc(C)c(Nc4nccc(-c5cccnc5)n4)c3)cc(C(F)(F)F)c2)cn1 [nilotinib]
# Outline: (§1)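 Dounce homogenisation of K562 pellets in PBS pH 7.4 with 1 mM MgCl2 produced a crude extract, used at 1 mg/mL protein. Exposure to 10 μM compound lasted 30 min, and aliquots were then heated for 3 min across 48°C-58°C, pooled and brought to 0.5% NP-40 at 4°C. The supernatant after 21,000xg for 90 min was quantified by TMTpro 16plex LC-MS/MS with channel sums equalised. Duplicate values are given as log-two fold change in thermal stability relative to solvent controls.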
# [1] = compound: Cc1nc(Nc2n[nH]c3c2CN(C(=O)N[C@H](CN(C)C)c2ccccc2)C3(C)C)c2sccc2n1
# Outline: as §1
# dasatinib = compound: Cc1nc(Nc2ncc(C(=O)Nc3c(C)cccc3Cl)s2)cc(N2CCN(CCO)CC2)n1 [dasatinib]
# Outline: as §1
# [2] = compound: Cc1ncc(-c2ccnc(Nc3ccc(S(C)(=O)=O)cc3)n2)n1C(C)C
# Outline: as §1
# [3] = compound: Cn1cc(-c2ccc3c(c2)CCN3C(=O)Cc2cccc(C(F)(F)F)c2)c2c(N)ncnc21
# Outline: as §1
# quisinostat = compound: Cn1cc(CNCC2CCN(c3ncc(C(=O)NO)cn3)CC2)c2ccccc21 [quisinostat]
# Outline: as §1
# tipifarnib = compound: Cn1cncc1[C@@](N)(c1ccc(Cl)cc1)c1ccc2c(c1)c(-c1cccc(Cl)c1)cc(=O)n2C [tipifarnib]
# Outline: as §1
# [4] = compound: NC(=O)Nc1cc(-c2cccc(F)c2)sc1C(=O)N[C@H]1CCCNC1
# Outline: as §1
# [5] = compound: NC(=O)c1cnc(N[C@@H]2CCCC[C@@H]2N)nc1Nc1cccc(-n2nccn2)c1
# Outline: as §1
# [6] = compound: NC1(c2ccc(-c3nc4ccn5c(=O)[nH]nc5c4cc3-c3ccccc3)cc2)CCC1
# Outline: as §1
# [7] = compound: NCC(=O)Nc1ccc(-n2nc(C(F)(F)F)cc2-c2ccc3c(ccc4ccccc43)c2)cc1
# Outline: as §1
# vorinostat = compound: O=C(CCCCCCC(=O)Nc1ccccc1)NO [vorinostat]
# Outline: as §1
# silmitasertib = compound: O=C(O)c1ccc2c(c1)nc(Nc1cccc(Cl)c1)c1ccncc12 [silmitasertib]
# Outline: as §1
# [8] = compound: O=C1NC(=O)C(c2cnc3ccccn23)=C1c1cn2c3c(cc(F)cc13)CN(C(=O)N1CCCCC1)CC2
# Outline: as §1
# entospletinib = compound: c1cn2cc(-c3ccc4cn[nH]c4c3)nc(Nc3ccc(N4CCOCC4)cc3)c2n1 [entospletinib]
# Outline: as §1
# UniProt P28328, sequence (P28328 whole entry, looked up): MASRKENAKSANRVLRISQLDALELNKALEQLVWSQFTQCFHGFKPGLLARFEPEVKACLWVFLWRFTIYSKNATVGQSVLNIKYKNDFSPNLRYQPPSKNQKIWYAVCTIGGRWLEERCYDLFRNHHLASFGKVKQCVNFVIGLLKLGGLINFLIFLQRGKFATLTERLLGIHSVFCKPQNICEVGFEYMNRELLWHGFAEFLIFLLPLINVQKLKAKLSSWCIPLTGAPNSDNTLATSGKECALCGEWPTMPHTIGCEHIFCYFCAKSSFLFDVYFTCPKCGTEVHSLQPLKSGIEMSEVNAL
# UniProt Q96S99, sequence (Q96S99 whole entry, looked up): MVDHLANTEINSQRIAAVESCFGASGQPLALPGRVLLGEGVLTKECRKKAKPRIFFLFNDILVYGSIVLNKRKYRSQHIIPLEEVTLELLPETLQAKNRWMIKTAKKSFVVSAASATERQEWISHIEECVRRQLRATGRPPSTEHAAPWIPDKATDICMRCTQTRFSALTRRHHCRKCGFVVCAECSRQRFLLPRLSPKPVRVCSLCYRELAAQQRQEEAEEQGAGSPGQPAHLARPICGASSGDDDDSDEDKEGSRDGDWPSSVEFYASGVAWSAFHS
# UniProt Q9H939, sequence (Q9H939 whole entry, looked up): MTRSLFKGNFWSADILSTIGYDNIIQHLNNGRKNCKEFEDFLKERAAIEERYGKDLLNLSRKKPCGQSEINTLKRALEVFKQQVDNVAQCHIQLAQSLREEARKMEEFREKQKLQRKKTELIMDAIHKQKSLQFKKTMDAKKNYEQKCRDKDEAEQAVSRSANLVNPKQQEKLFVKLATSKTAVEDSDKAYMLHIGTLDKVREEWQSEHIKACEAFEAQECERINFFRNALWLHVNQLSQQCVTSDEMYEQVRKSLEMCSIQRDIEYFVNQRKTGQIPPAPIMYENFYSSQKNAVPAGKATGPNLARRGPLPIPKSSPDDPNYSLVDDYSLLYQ
# UniProt P28065, sequence (P28065 whole entry, looked up): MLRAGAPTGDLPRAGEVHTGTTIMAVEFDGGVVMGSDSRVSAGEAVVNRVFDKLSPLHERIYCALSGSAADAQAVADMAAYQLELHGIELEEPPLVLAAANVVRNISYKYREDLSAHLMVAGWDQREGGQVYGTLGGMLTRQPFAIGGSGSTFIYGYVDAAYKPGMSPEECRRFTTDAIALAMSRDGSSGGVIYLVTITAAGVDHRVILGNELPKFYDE
# UniProt P14314, sequence (P14314 whole entry, looked up): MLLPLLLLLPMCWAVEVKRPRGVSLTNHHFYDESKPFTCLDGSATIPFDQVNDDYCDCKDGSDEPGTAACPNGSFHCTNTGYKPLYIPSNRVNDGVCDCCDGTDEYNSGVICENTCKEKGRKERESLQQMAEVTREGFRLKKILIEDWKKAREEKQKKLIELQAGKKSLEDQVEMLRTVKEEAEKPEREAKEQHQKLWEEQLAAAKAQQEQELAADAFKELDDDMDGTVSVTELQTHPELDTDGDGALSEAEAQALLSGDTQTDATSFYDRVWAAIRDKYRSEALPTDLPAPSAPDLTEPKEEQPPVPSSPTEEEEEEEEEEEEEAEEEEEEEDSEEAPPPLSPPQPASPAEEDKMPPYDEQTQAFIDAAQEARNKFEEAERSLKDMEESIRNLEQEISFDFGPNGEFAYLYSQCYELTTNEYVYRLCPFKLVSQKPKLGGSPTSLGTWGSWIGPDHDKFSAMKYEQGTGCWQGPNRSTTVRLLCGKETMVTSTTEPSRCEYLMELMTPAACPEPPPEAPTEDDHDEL
# UniProt P50336, sequence (P50336 whole entry, looked up): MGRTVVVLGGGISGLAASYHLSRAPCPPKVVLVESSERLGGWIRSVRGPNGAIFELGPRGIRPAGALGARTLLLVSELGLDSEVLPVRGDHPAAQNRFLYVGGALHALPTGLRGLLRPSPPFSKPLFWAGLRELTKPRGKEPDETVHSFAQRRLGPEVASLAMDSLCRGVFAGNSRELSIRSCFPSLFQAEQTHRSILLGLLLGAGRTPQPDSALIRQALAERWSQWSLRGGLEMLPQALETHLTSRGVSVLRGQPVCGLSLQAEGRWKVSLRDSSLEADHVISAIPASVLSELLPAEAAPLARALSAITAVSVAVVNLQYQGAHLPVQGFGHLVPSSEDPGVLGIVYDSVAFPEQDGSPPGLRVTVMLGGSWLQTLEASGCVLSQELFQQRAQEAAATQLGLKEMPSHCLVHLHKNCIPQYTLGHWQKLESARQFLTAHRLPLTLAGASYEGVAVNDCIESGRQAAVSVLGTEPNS
# UniProt P48147, sequence (P48147 whole entry, looked up): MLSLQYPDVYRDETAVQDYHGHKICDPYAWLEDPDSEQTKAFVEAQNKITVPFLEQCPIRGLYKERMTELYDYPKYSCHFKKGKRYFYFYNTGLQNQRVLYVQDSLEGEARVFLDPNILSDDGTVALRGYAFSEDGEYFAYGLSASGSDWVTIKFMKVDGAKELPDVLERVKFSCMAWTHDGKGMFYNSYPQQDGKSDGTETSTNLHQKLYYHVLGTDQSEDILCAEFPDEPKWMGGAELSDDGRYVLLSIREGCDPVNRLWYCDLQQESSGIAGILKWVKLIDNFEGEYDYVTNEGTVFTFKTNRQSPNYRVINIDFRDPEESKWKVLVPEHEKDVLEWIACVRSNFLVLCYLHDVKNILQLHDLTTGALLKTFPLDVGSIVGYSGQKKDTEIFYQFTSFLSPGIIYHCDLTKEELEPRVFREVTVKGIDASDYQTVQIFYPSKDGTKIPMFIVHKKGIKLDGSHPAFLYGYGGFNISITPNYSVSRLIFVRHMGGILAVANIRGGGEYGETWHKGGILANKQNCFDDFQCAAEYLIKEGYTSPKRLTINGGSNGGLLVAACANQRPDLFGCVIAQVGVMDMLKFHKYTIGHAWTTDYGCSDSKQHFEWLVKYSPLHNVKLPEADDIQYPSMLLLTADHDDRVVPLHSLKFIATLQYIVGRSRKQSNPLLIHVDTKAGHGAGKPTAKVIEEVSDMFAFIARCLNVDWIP
# UniProt Q8NA72, sequence (Q8NA72 whole entry, looked up): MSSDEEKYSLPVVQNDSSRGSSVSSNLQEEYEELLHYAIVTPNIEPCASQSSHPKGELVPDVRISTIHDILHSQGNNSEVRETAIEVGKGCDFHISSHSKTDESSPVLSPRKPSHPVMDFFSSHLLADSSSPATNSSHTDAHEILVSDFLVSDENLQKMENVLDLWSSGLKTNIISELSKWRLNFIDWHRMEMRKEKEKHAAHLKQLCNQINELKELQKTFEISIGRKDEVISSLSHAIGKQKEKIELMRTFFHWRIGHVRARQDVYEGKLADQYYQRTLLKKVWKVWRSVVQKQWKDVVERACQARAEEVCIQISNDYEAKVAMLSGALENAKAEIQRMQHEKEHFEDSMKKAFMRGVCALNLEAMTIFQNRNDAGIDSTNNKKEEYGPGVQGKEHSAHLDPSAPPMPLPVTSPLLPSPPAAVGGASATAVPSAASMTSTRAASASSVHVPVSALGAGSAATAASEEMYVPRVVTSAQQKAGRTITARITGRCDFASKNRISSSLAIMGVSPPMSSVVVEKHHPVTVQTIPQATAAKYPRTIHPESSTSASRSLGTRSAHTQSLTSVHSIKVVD
# UniProt P78395, sequence (P78395 whole entry, looked up): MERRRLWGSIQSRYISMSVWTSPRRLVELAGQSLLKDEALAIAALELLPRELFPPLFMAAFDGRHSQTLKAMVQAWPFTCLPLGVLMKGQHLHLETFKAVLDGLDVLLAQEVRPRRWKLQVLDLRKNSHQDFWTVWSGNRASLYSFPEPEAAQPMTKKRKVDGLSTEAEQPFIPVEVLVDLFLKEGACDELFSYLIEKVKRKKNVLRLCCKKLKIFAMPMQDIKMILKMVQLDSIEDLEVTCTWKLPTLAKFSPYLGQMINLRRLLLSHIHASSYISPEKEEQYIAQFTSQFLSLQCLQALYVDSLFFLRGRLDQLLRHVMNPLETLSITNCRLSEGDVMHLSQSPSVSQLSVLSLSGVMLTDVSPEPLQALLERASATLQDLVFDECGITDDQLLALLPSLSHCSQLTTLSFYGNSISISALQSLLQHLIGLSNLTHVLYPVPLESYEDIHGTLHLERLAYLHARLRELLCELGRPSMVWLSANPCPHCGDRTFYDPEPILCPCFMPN
# UniProt O43175, sequence (O43175 whole entry, looked up): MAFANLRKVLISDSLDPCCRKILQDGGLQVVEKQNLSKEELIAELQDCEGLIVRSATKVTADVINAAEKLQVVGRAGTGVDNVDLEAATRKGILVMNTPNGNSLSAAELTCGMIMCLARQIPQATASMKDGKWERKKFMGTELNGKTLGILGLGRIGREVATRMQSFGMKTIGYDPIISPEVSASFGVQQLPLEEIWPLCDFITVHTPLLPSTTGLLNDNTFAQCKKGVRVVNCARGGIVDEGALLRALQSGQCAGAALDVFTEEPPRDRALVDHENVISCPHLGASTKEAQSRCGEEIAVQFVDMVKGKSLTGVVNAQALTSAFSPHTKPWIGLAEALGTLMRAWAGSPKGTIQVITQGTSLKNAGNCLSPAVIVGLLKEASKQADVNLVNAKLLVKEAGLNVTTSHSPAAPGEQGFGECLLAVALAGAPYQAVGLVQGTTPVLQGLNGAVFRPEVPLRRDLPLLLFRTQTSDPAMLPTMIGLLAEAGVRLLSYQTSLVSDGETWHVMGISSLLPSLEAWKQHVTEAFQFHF
# UniProt Q93096, sequence (Q93096 whole entry, looked up): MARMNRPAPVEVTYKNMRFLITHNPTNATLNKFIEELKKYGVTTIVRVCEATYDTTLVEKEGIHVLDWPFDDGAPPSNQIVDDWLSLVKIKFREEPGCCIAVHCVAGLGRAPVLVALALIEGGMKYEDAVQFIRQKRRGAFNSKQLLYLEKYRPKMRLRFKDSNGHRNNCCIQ
# UniProt O43741, sequence (O43741 whole entry, looked up): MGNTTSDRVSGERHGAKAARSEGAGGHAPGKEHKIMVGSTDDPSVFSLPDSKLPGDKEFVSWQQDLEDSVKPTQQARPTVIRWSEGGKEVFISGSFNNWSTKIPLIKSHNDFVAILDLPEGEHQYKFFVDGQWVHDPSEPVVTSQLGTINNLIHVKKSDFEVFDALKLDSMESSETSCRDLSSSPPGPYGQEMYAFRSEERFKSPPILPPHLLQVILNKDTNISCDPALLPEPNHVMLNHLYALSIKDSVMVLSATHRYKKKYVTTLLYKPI
Target,log2 fold change (nilotinib),log2 fold change [1],log2 fold change (dasatinib),log2 fold change [2],log2 fold change [3],log2 fold change (quisinostat),log2 fold change (tipifarnib),log2 fold change [4],log2 fold change [5],log2 fold change [6],log2 fold change [7],log2 fold change (vorinostat),log2 fold change (silmitasertib),log2 fold change [8],log2 fold change (entospletinib)
PXMP4 (UniProt Q9Y6I8),-0.011,0.014,0.078,0.013,-0.092,-0.146,0.846 (active),0.018,-0.018,-0.215,0.038,0.295,0.134,0.021,-0.004
PRAME (UniProt P78395),0.028,0.005,-0.004,0.001,-0.017,-0.081,-0.007,0.053,-0.01,-0.006,0.025,-0.283 (active),0.043,0.004,0.048
PHGDH (UniProt O43175),0.013,-0.025,-0.077,0.005,0.021,-0.032,0.018,-0.032,0.006,0.054,0.023,-0.939 (active),0.031,0.028,0.016
PRKCSH (UniProt P14314),0.01,0.016,0.037,0.041,-0.003,0.088,0.008,-0.006,-0.004,0.036,0.002,0.141,-0.015,-0.001,0.001
PEX2 (UniProt P28328),0.059,-0.158,-0.078,-0.041,0.039,0.054,0.048,0.143,0.116,-0.106,-0.055,-0.25,0.042,0.043,–
PDAP1 (UniProt Q13442),0,0.002,0.066,-0.01,-0.009,0.013,0.044,0.017,-0.016,-0.032,0.014,0.118,0.005,-0.004,-0.027
PSTPIP2 (UniProt Q9H939),0.029,0.016,-0.056,0.028,0.023,-0.037,-0.008,0.008,-0.007,0.007,0.046,-0.312 (active),0.04,0.017,-0.005
PIP4K2A (UniProt P48426),0.041,-0.006,0.068,0.141,0.046,-0.001,-0.062,0.039,-0.012,-0.056,0.027,0.024,0.225,0.007,-0.029
PFAS (UniProt O15067),0.015,-0.023,-0.031,-0.017,0.008,-0.037,0.01,0.01,0.005,-0.009,0.029,-0.272 (active),0.022,0.031,0.016
PTP4A1 (UniProt Q93096),-0.035,0.005,0.026,-0.057,0,0.151,0.011,-0.059,-0.011,-0.029,0.019,-0.292 (active),-0.003,0.014,-0.009
PDE2A (UniProt O00408),0.021,-0.033,0.042,-0.008,0.035,0.026,0.042,0.006,0.08,-0.184,0.195,0.117,0.022,0.071,0.01
POC5 (UniProt Q8NA72),0.01,0.058,-0.159,0.09,-0.081,0.007,0.005,-0.005,-0.128,0.034,-0.128,-0.36 (active),-0.021,0.02,-0.184
POLR2B (UniProt P30876),-0.027,0.01,-0.065,0.004,0.003,-0.057,-0.012,0.027,-0.004,-0.03,0.03,-0.344 (active),0.034,0.024,-0.008
PLEKHF1 (UniProt Q96S99),-0.03,-0.028,-0.016,0.012,-0.027,-0.009,-0.012,0.021,-0.002,-0.023,-0.019,-0.272 (active),0.07,-0.014,0.014
PSMB9 (UniProt P28065),0.019,0.092,-0.031,-0.098,-0.033,-0.213,0.024,0.027,0.034,-0.076,0.07,0.057,0.008,0.081,0
PPOX (UniProt P50336),0.227,-0.001,0.086,0.054,-0.004,0.129,-0.012,-0.019,-0.008,-0.036,0,-0.142,0.11,0.016,0
PI4KA (UniProt P42356),-0.025,0.055,-0.098,0.015,0.043,-0.076,-0.031,0.041,0.003,0.019,-0.011,-0.426 (active),0.077,0.004,0.031
PPIL2 (UniProt Q13356),-0.032,0.014,0.064,0.008,-0.004,-0.063,-0.038,0.018,-0.063,0.011,0.015,-0.32 (active),0.019,-0.009,0.014
PREP (UniProt P48147),0,-0.014,-0.026,-0.002,0.007,0.008,0.023,0.011,0.006,-0.005,0.006,-0.153,0.008,-0.01,0.014
PRKAB2 (UniProt O43741),0.033,0.203,-0.049,0.106,0.042,-0.031,-0.031,0.14,0.036,0.023,-0.006,-0.009,0.111,0.096,0.013
PHKA1 (UniProt P46020),-0.059,0.14,-0.138,-0.007,0.029,-0.072,-0.021,0.272 (active),0.091,-0.053,0.002,-0.223 (active),0.184,-0.001,-0.01
